Data: publication PMC5700166

Experiments:
Assay in all cases: protein-binding microarray (PBM); PBM: ~300 nM protein, 6 mM HEPES pH 7.8, 80 mM KCl, 0.5 mM EDTA, 0.5 mM EGTA, 6% glycerol, 35 ng/ul poly-dIdC, 1% milk, 1 h, room temperature; Ap Aiptasia and Nv Nematostella (sea anemones) / Co Capsaspora / Aq Amphimedon (sponge) / Dm Drosophila / Hu human; RHD is the Rel homology domain; high values mean tight binding
Settings in all cases: dsDNA, one strand shown
[1] = target: T1, GST-Ap-NF-kB RHD (Exaiptasia pallida (Aiptasia), UniProt A0A913YAJ5 2-422)
T1 sequence: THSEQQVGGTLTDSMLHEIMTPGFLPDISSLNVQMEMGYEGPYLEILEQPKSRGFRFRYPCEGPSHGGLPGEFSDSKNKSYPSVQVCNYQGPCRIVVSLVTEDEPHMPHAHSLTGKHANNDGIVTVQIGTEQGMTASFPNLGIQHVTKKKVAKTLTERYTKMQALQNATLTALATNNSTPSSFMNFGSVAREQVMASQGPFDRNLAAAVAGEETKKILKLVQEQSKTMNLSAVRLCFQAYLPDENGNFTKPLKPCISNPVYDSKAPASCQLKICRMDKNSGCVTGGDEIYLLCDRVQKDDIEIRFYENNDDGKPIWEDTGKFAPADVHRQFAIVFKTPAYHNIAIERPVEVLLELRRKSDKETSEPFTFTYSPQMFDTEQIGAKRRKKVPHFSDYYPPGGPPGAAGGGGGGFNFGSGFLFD

[2] = target: T2, GST-Nv-NF-kB (Cys allele) (Nematostella vectensis, UniProt E5G601 2-411)
T2 sequence: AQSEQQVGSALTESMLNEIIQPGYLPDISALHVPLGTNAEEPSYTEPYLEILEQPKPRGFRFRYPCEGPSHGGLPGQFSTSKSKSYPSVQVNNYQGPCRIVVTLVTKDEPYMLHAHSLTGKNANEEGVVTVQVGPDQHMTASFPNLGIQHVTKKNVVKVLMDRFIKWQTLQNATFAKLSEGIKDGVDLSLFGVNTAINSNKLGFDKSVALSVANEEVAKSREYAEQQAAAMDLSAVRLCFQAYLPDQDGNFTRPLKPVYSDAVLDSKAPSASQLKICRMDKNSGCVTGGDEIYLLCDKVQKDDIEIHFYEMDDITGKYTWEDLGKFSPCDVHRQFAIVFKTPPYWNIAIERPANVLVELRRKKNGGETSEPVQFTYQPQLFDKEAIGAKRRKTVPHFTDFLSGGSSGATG

[3] = target: T3, GST-Co-NF-kB (Capsaspora owczarzaki, UniProt F1ARL5 200-546)
T3 sequence: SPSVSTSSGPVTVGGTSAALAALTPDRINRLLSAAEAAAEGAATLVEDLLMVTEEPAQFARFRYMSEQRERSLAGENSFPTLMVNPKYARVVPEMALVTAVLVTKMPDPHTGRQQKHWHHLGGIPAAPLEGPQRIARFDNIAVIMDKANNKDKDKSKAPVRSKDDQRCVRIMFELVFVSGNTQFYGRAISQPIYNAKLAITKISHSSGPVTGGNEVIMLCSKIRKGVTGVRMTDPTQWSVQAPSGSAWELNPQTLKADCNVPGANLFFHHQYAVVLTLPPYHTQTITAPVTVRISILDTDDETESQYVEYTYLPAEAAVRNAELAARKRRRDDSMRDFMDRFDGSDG

[4] = target: T4, GST-Dm-Relish (Drosophila melanogaster, UniProt Q94527 99-473)
T4 sequence: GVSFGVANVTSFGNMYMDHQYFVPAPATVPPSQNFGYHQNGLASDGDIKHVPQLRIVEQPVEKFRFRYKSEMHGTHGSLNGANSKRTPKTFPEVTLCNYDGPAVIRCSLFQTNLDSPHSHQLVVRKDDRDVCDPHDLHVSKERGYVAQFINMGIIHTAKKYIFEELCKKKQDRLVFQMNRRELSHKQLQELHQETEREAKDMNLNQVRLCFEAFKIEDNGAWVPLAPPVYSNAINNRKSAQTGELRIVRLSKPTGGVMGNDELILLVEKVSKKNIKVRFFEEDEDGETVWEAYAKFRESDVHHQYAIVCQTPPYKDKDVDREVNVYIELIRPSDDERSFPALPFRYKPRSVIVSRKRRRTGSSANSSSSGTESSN

[5] = target: T5, GST-Aq-NF-kB (Amphimedon queenslandica, UniProt A9Y5G7 2-389)
T5 sequence: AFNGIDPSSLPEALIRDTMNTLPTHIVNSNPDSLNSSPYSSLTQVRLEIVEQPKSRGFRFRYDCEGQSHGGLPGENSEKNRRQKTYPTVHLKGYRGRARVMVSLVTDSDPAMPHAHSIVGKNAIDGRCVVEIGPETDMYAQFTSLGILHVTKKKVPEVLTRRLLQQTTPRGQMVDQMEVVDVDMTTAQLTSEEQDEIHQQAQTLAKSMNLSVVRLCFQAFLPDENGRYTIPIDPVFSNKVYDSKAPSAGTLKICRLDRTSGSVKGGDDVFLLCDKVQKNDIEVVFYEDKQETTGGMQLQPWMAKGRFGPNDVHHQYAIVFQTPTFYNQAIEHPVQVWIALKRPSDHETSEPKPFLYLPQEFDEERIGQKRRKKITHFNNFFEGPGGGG

Sequence | binding signal [1] [z-score] | binding signal [2] [z-score] | binding signal [3] [z-score] | binding signal [4] [z-score] | binding signal [5] [z-score]
CCGATTAACATCAGGGTATTTACTGATGTTAATCGGGTCTTGATTCGCTTGACGCTGCTG | 3.45 | 5.05 | 1.4 | 7.1 | 6.01
CCGATTAACATCACGTTCCCCCCTGATGTTAATCGGGTCTTGATTCGCTTGACGCTGCTG | 6.32 | 5.07 | 9.5 | 4.11 | 4.43
CCGATTAACATCAAGGTTTTCCCTGATGTTAATCGGGTCTTGATTCGCTTGACGCTGCTG | 4.36 | 5.34 | 4.71 | 5.1 | 5.65
CCGATTAACATCAGGGAGCCCCCTGATGTTAATCGGGTCTTGATTCGCTTGACGCTGCTG | 8.32 | 4.79 | 2.5 | 9.12 | 7.55
CCGATTAACATCACATTCTCCCCTGATGTTAATCGGGTCTTGATTCGCTTGACGCTGCTG | 4.7 | 4.44 | 6.71 | 1.55 | 3.34
CCGATTAACATCACGGGGTTGCCTGATGTTAATCGGGTCTTGATTCGCTTGACGCTGCTG | 1.46 | 1.02 | 1.38 | 2.5 | 2.2
CCGATTAACATCAAAACAGTCCCTGATGTTAATCGGGTCTTGATTCGCTTGACGCTGCTG | 4.53 | 5.79 | 1.26 | 3.28 | 6.16
CCGATTAACATCAAATAAATCCCTGATGTTAATCGGGTCTTGATTCGCTTGACGCTGCTG | 3.07 | 4.02 | 1.92 | 5.66 | 5.06
CCGATTAACATCAACTCCCCCCCTGATGTTAATCGGGTCTTGATTCGCTTGACGCTGCTG | 6.64 | 4.56 | 7.71 | 5.06 | 5.08
CCGATTAACATCACAGGGAATTCTGATGTTAATCGGGTCTTGATTCGCTTGACGCTGCTG | 4.57 | 5.56 | 3.45 | 3.71 | 4.62
CCGATTAACATCAAGGGAAACCCTGATGTTAATCGGGTCTTGATTCGCTTGACGCTGCTG | 4.71 | 5.3 | 2.82 | 7.64 | 5.8
CCGATTAACATCACTGGGAAAACTGATGTTAATCGGGTCTTGATTCGCTTGACGCTGCTG | 1.79 | 2.36 | 5.25 | 1.48 | 1.81
CCGATTAACATCAATTGCCCCCCTGATGTTAATCGGGTCTTGATTCGCTTGACGCTGCTG | 4.5 | 2.81 | 5.24 | 3.87 | 4.63
CCGATTAACATCACGGGAAACTCTGATGTTAATCGGGTCTTGATTCGCTTGACGCTGCTG | 3.67 | 4.12 | 4.3 | 1.55 | 4.35
CCGATTAACATCACGGGATTTACTGATGTTAATCGGGTCTTGATTCGCTTGACGCTGCTG | 2.52 | 2.6 | 1.01 | 7.12 | 3.52
CCGATTAACATCAGGGAATGCCATGATGTTAATCGGGTCTTGATTCGCTTGACGCTGCTG | 1.69 | 2.76 | 1.43 | 2.52 | 3.45
CCGATTAACATCACGGCTTTCCCTGATGTTAATCGGGTCTTGATTCGCTTGACGCTGCTG | 2.31 | 3.5 | 2.32 | 2.21 | 3.7
CCGATTAACATCAGGGGCACCCCTGATGTTAATCGGGTCTTGATTCGCTTGACGCTGCTG | 5.17 | 3.94 | 2.5 | 7.23 | 7.19
CCGATTAACATCAGCGAATTCCCTGATGTTAATCGGGTCTTGATTCGCTTGACGCTGCTG | 3.47 | 4.45 | 2.15 | 2.72 | 3.61
CCGATTAACATCAAGGGGGGGGCTGATGTTAATCGGGTCTTGATTCGCTTGACGCTGCTG | 5.13 | 3.96 | 4.65 | 5.21 | 4.89
CCGATTAACATCAGGGGGTTAACTGATGTTAATCGGGTCTTGATTCGCTTGACGCTGCTG | 5.36 | 3.73 | 2.64 | 8.09 | 5.06
CCGATTAACATCAAAATAATCCCTGATGTTAATCGGGTCTTGATTCGCTTGACGCTGCTG | 6.46 | 4.62 | 2.45 | 4.15 | 5.15
CCGATTAACATCAATGGGAATTCTGATGTTAATCGGGTCTTGATTCGCTTGACGCTGCTG | 2.8 | 4.72 | 2.98 | 4.26 | 3.51
CCGATTAACATCAGTAATTCCCATGATGTTAATCGGGTCTTGATTCGCTTGACGCTGCTG | 4.02 | 4.3 | 5.42 | 7.23 | 4.24
CCGATTAACATCAGGGATAACCCTGATGTTAATCGGGTCTTGATTCGCTTGACGCTGCTG | 3.63 | 3.77 | 1.82 | 4.42 | 6.12
CCGATTAACATCAGGGAGATTTATGATGTTAATCGGGTCTTGATTCGCTTGACGCTGCTG | 3.69 | 5.42 | 2.8 | 1.71 | 5.99
CCGATTAACATCAGGGGGTGATATGATGTTAATCGGGTCTTGATTCGCTTGACGCTGCTG | 3.88 | 3.66 | 4.73 | 2.63 | 4.56
CCGATTAACATCAGATCTTCCCCTGATGTTAATCGGGTCTTGATTCGCTTGACGCTGCTG | 4.63 | 6.25 | 7.3 | 4.83 | 6.29
